# Data: the supplement of paper PMC6555819
# Tested on: PPARg DBDmut:RXRa IVT, anti-PPARg (DBD mutation: PPARg1 K132A/R137A, NR concentration 270 nM, RXRa partner concentration 90 nM)
# Assay: PBM binding z-score (relative to random genomic background probes); higher = stronger binding; sequences stand for … in GC…GCGATTGACAGCGTAGAATGAAGG
# Method in brief: (§1)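 The probes on custom Agilent 4×180K protein-binding microarrays were double-stranded, with 34-nt variable regions bearing direct-repeat seeds, single-nucleotide variants, half-site ablations and random human genomic background sequences. Incubation lasted 1 h with ligand-free nuclear receptor dimers in PBS pH 7.4, 2% milk, 0.02% Triton X-100, 1 mM DTT, 0.2 mg/mL BSA and 0.4 mg/ml salmon testes DNA. Antibodies against each partner (one per run) detected bound dimers, and fluorescence scans were regression-normalized. Binding z-scores take the random background probes as reference.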
row,Sequence,PBM binding z-score
1,CAAACTAGGTCACCGGAAGGTCAAACTCCGCATG,5.1
2,TAGCCTAGGTCAGATCGGACCAGTATACGCTATA,0.21
3,TCATATAGGTAAAAGGTGAAAGTCGGTGTGGTAA,2.1
4,ACTATTCGTTGAGACGAGGGCAACCGATAGGTTG,1.01
5,TCGAGTAGGTTACCAATGGGCCATTCAGCTTTCT,-1.01
6,TCGAGTAGGTTAGACGGGGCATTCAGCCAACATA,-0.111
7,AGAATGAGGTTACTAAGATCAGGGAATTGCGGTC,0.676
8,CCGACTGAGGCAGAAAGGTTACCATACCATCCGG,-1.78
9,GCAGACAGGTGAAACGCACGTAACTCAGGGTGGC,0.226
10,CCGACTGGGGCAGAAAGGTTACCATACCATCCGG,-0.897
11,GCTCGGAGGAAAAGGTCAGAGCTTTGTCCGTAGA,-1.39
12,AGAATGAGGTAAAGATCAGGGAAACAGAATACAT,1.8
13,CAGCCCAGGTCAGGGCCAGTATAGGAGGAACGTT,-1.13
14,CGAACTAGGTCAGAACAGGACAGTGGAGGATGAT,1.32
15,CCTACTGGGCCATCAGGTCATTGATATCAACGTT,0.527
16,GTTTACGGGTCAAAGGTTATAGCATGAATAGAAT,1.34
17,TCAGACAGGTGAAGGTAACTCCGGTACGCAGTCG,-0.276
18,TAGCCTAGGTCATGGGCCAGTATGCCACGCGAAC,-0.369

# Tested on: PPARg DBDmut IVT, anti-PPARg (DBD mutation: PPARg1 K132A/R137A, NR concentration 270 nM)
# Assay: as above
# Method in brief: as §1
row,Sequence,PBM binding z-score
1,CATACAGGGTCAGCAAGGCCAGAGTAGGGACGGC,0.984
2,CCTACTGGGCCAAAAAAGTCATTGATGCCGATAA,-0.274
3,CCAGACAGGTGGAAGGTAACTCAGTCTGGTACGC,-1.42
4,GCTAGTTGGTCAGTAAAGGGTCACACACCGGTCG,-0.645
5,TCTTGTAGCTCAAGCAGGTTAAGAAAGCCTGAGT,-0.282
6,ACTAGCAGGCCAAGGGTCACTAAAGATTAGTCCG,-0.44
7,CCGACTGGGGCCAGGTTACCATAACGCACAGCCA,-1.47
8,ATATGTAGGTTATCGGGTCATTCAATTTGCGCAT,2.36
9,CCTTTCGGGTCACTCCAGGTTATAGCATCGGAGT,-0.494
10,ACAGACAGGTGAGTGAAGGTAACTCCGCTGGACG,-0.279
11,TGTCAAAGTTCAACGGTAACGTAAGTATCCACAC,1.67
12,ATCTGTAGGTTAAGGGTCATTCAGGTTGGTTCGC,1.69
13,GGAAGGAGGGCAAAGTTGATAGCATCTGTCGACG,0.418
14,CGTCGAAGTTCAAGGTAACGTAACAGAAAGCAGC,-0.191
15,AGTCAAAGTTCATCCAGGTAACGTAAGATATGCT,1.23
16,TAGCCTAGGTCATGGGCGAGTATACCACGCGAAC,-0.639
17,CCAGACAGGTGAGAAGGTAACTAAGCCTCGATTA,-0.192
18,CATACAGGGTCAGCTACGCCAGAGTAGGGACGGC,1.25
19,CATACAGGGTCAGCGAGGCCAGAGTAGGGACGGC,0.403
20,AATACAGGGTCATCGCAGGCCAGAGTACGCACAG,0.985

row,Sequence,PBM binding z-score
1,TCATATAGGAAATACAGGTGAAAGTCGGCATCTA,0.426
2,TTACCAAGGTGGGCTGAGGTCGTTGATCCAACTC,-0.213
3,CAAACTAGGTCACCGGAAGGTCAAACTCCGCATG,4.65
4,TAGCCTAGGTCAGATCGGACCAGTATACGCTATA,0.399
5,TCATATAGGTAAAAGGTGAAAGTCGGTGTGGTAA,0.745
6,ACTATTCGTTGAGACGAGGGCAACCGATAGGTTG,0.89
7,TCGAGTAGGTTACCAATGGGCCATTCAGCTTTCT,-0.848
8,TCGAGTAGGTTAGACGGGGCATTCAGCCAACATA,0.319
9,AGAATGAGGTTACTAAGATCAGGGAATTGCGGTC,0.112
10,CCGACTGAGGCAGAAAGGTTACCATACCATCCGG,-0.731
11,GCAGACAGGTGAAACGCACGTAACTCAGGGTGGC,-0.35
12,CCGACTGGGGCAGAAAGGTTACCATACCATCCGG,-0.652
13,GCTCGGAGGAAAAGGTCAGAGCTTTGTCCGTAGA,-0.963
14,AGAATGAGGTAAAGATCAGGGAAACAGAATACAT,0.935
15,CAGCCCAGGTCAGGGCCAGTATAGGAGGAACGTT,-1.33
16,CGAACTAGGTCAGAACAGGACAGTGGAGGATGAT,0.317
17,CCTACTGGGCCATCAGGTCATTGATATCAACGTT,-0.213
18,GTTTACGGGTCAAAGGTTATAGCATGAATAGAAT,0.914
19,TCAGACAGGTGAAGGTAACTCCGGTACGCAGTCG,-0.342
20,TAGCCTAGGTCATGGGCCAGTATGCCACGCGAAC,0.218

# Tested on: PPARg homodimer (NR concentration 180 nM)
# Assay: as above
# Method in brief: as §1
row,Sequence,PBM binding z-score
1,CATACAGGGTCAGCAAGGCCAGAGTAGGGACGGC,1.18
2,CCTACTGGGCCAAAAAAGTCATTGATGCCGATAA,0.205
3,CCAGACAGGTGGAAGGTAACTCAGTCTGGTACGC,0.35
4,GCTAGTTGGTCAGTAAAGGGTCACACACCGGTCG,2.52
5,TCTTGTAGCTCAAGCAGGTTAAGAAAGCCTGAGT,-1.23
6,ACTAGCAGGCCAAGGGTCACTAAAGATTAGTCCG,2
7,CCGACTGGGGCCAGGTTACCATAACGCACAGCCA,0.249
8,ATATGTAGGTTATCGGGTCATTCAATTTGCGCAT,2.28
9,CCTTTCGGGTCACTCCAGGTTATAGCATCGGAGT,2
10,ACAGACAGGTGAGTGAAGGTAACTCCGCTGGACG,-0.155
11,TGTCAAAGTTCAACGGTAACGTAAGTATCCACAC,3.02
12,ATCTGTAGGTTAAGGGTCATTCAGGTTGGTTCGC,3.99
13,GGAAGGAGGGCAAAGTTGATAGCATCTGTCGACG,1.64
14,CGTCGAAGTTCAAGGTAACGTAACAGAAAGCAGC,0.722
15,AGTCAAAGTTCATCCAGGTAACGTAAGATATGCT,2.63
16,TAGCCTAGGTCATGGGCGAGTATACCACGCGAAC,0.74
17,CCAGACAGGTGAGAAGGTAACTAAGCCTCGATTA,0.387
18,CATACAGGGTCAGCTACGCCAGAGTAGGGACGGC,1.54
19,CATACAGGGTCAGCGAGGCCAGAGTAGGGACGGC,1.75
20,AATACAGGGTCATCGCAGGCCAGAGTACGCACAG,1.94

row,Sequence,PBM binding z-score
1,TCATATAGGAAATACAGGTGAAAGTCGGCATCTA,1.31
2,TTACCAAGGTGGGCTGAGGTCGTTGATCCAACTC,-0.101
3,CAAACTAGGTCACCGGAAGGTCAAACTCCGCATG,8.25
4,TAGCCTAGGTCAGATCGGACCAGTATACGCTATA,0.0652
5,TCATATAGGTAAAAGGTGAAAGTCGGTGTGGTAA,2.06
6,ACTATTCGTTGAGACGAGGGCAACCGATAGGTTG,0.322
7,TCGAGTAGGTTACCAATGGGCCATTCAGCTTTCT,-0.318
8,TCGAGTAGGTTAGACGGGGCATTCAGCCAACATA,-0.139
9,AGAATGAGGTTACTAAGATCAGGGAATTGCGGTC,0.638
10,CCGACTGAGGCAGAAAGGTTACCATACCATCCGG,0.893
11,GCAGACAGGTGAAACGCACGTAACTCAGGGTGGC,-0.768
12,CCGACTGGGGCAGAAAGGTTACCATACCATCCGG,1.04
13,GCTCGGAGGAAAAGGTCAGAGCTTTGTCCGTAGA,1.55
14,AGAATGAGGTAAAGATCAGGGAAACAGAATACAT,0.296
15,CAGCCCAGGTCAGGGCCAGTATAGGAGGAACGTT,0.907
16,CGAACTAGGTCAGAACAGGACAGTGGAGGATGAT,0.748
17,CCTACTGGGCCATCAGGTCATTGATATCAACGTT,1.26
18,GTTTACGGGTCAAAGGTTATAGCATGAATAGAAT,2.36
19,TCAGACAGGTGAAGGTAACTCCGGTACGCAGTCG,0.498
20,TAGCCTAGGTCATGGGCCAGTATGCCACGCGAAC,1.49
